The whole screen tested about 1,100 compounds, of which about 860 (78%) were called active. Roughly 19% stayed inconclusive and do not appear here. Calls come from the whole dose curve; as a rule, active = well fitted activation curve with a large enough effect; inconclusive = small, poorly fitted or top-dose-only effect; inactive = flat fitted curve, though single readings scatter. The set was probably picked from earlier hits. Some of the results follow.
assay: qHTS of Nrf2 Activators: Hit Validation in Primary Assay; details: Nrf2/ARE reporter cell assay; Potency: activation; series mostly up to 46.1 µM; note: nearly all actives have a fitted effect of over 70% in size
How it was run: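 Luminescence from Steady-Glo lysis reagent, read after 30 min, reported ARE-luciferase activity in AREc32_fluc stable cells. Compounds were tested at several concentrations, incubated 24 h at 37 °C with 5% CO2 following overnight seeding.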
Potency is the fitted concentration of half-maximal effect.

Row | SMILES | Potency
1 | c1coc(-c2cnc3ccccc3n2)c1 | 5.17 µM (active)
2 | O=C1C(=Cc2ccccc2Cl)CCc2ccccc21 | 20.6 µM (active)
3 | COC(=O)c1ccccc1NC(=O)COc1ccccc1[N+](=O)[O-] | 2.59 µM (active)
4 | Cc1ccc(C)c(NC(=O)COC(=O)c2cc(=O)c3ccccc3o2)c1 | 20.6 µM (active)
5 | O=c1c(-c2ccco2)[n+]([O-])c2ccccc2n1OCc1ccccc1 | 5.17 µM (active)
6 | O=C(NC(=S)Nc1ccc(Cl)cn1)c1cccs1 | 2.91 µM (active)
7 | C#CCOc1ccc(/C=C2\SC(=S)N(Cc3cccnc3)C2=O)cc1 | 4.61 µM (active)
8 | Cc1ccc(-c2cc(-c3cccc(F)c3)n[nH]2)c(O)c1 | 2.59 µM (active)
9 | Cc1ccc(N=C2NC(=O)S/C2=C\c2ccco2)cc1 | 7.31 µM (active)
10 | Cc1cc(=O)oc2cc(NC(=O)c3ccccc3Cl)ccc12 | 2.91 µM (active)
11 | C1=C(c2ccc(-c3ccccc3)cc2)Nc2ncnn2C1c1ccco1 (stereo not given) | 6.51 µM (active)
12 | Brc1ccc(C2=CC(c3ccco3)n3nnnc3N2)cc1 (stereo not given) | 9.2 µM (active)
13 | Cn1c(=O)c(C(=O)NNC(=O)c2ccccc2F)c(O)c2ccccc21 | 2.31 µM (active)
14 | COC(=O)c1cc2c(s1)-c1cc(F)ccc1OC2 | 9.2 µM (active)
15 | NC(=O)c1c(NC(=O)c2ccc([N+](=O)[O-])o2)sc2c1CCCC2 | 2.91 µM (active)
16 | Cc1ccc(-c2cc(C(F)(F)F)c(C#N)c(SCCC#N)n2)o1 | 2.59 µM (active)
17 | Cc1nn(C)c(C)c1/C=C(/C(=O)C(C)(C)C)n1cncn1 | 11.6 µM (active)
18 | Cc1ccc(Cn2c(/C=C/c3ccco3)nc3ccccc32)cc1 | 2.31 µM (active)
19 | CCOc1ccc(Br)cc1-c1noc(-c2cccs2)n1 | 2.31 µM (active)
20 | c1ccc(-c2noc(-c3cccc4ccccc34)n2)cc1 | 2.31 µM (active)
21 | COc1ccc(NC(=O)Nc2nnc(-c3ccccc3F)s2)cc1 | 1.84 µM (active)
22 | O=C(Nc1ccccc1)c1cc([N+](=O)[O-])ccc1Cl | 1.46 µM (active)
23 | O=C1Nc2ccccc2/C1=C/c1ccccc1Cl | 2.31 µM (active)
24 | Cc1cc(-c2sccc2Br)nc(-n2cccc2)n1 | 3.66 µM (active)
25 | N#Cc1cccn1-c1nccc(-c2cccs2)n1 | 4.61 µM (active)

Row | SMILES | Potency
26 | CN(C)CCN(C(=O)/C=C/c1cccs1)c1nc2ccc(F)cc2s1 | 2.06 µM (active)
27 | O=[N+]([O-])c1ccc(/C=N/Nc2ccc3ccccc3c2)o1 | 2.91 µM (active)
28 | C/C(=N\Nc1ccccn1)c1ccc(Br)s1 | 7.31 µM (active)
29 | Cc1cc(C)n(S(=O)(=O)/C=C/c2ccccc2)n1 | 4.61 µM (active)
30 | Cc1nc(NC(=O)/C=C/c2ccccc2)n[nH]1 | 3.66 µM (active)
31 | O=C(Nc1nc(=O)c2ccccc2s1)c1ccccc1 | 0.731 µM (active)
32 | COc1cc(C=C(c2nc3ccccc3s2)c2nc3ccccc3s2)ccc1O | 7.31 µM (active)
33 | S=C(NCc1ccco1)Nc1ccccn1 | 9.2 µM (active)
34 | O=c1cc(-c2ccccc2)nc2c(Cl)cc(Cl)cn12 | 3.66 µM (active)
35 | Cc1cc(C)c2oc(-c3ccc(C)c(NC(=O)/C=C/c4ccco4)c3)nc2c1 | 2.91 µM (active)
36 | CCCNC(=O)c1ccc(S(=O)(=O)c2ccc(OC)cc2)c([N+](=O)[O-])c1 | 3.66 µM (active)
37 | CC(=O)Nc1cc(-c2ccsc2)cn2c(-c3ccc(F)cc3)cnc12 | 5.17 µM (active)
38 | Cc1cc(C)cc(OC(=O)CS(=O)c2ccc(C(F)(F)F)cc2[N+](=O)[O-])c1 (stereo not given) | 18.4 µM (active)
39 | Clc1ccc(Br)cc1-c1nc(-c2ccncc2)no1 | 4.61 µM (active)
40 | CCCc1nc([N+](=O)[O-])c(S(=O)(=O)c2ccccc2)n1CC(C)C | 3.26 µM (active)
41 | Cc1ccc(O)c(NC(=O)c2cc([N+](=O)[O-])ccc2Cl)c1 | 2.91 µM (active)
42 | c1ccc(N2CC3COc4ccccc4C3=N2)cc1 (stereo not given) | 2.59 µM (active)
43 | FC(F)(F)c1ccccc1Cc1c(-c2ccccc2)nc2c3ccccc3ccn12 | 14.6 µM (active)
44 | S=c1[nH]nc(-c2ccncc2)n1/N=C/C=C/c1ccco1 | 8.2 µM (active)
45 | Cc1cc(Cl)cc2sc(NC(=O)c3ccco3)nc12 | 16.4 µM (active)
46 | Cc1ccc(-n2nc3c([n+]2[O-])CCc2c-3no[n+]2[O-])cc1 | 0.291 µM (active)
47 | O=C(COC(=O)/C=C/c1ccco1)Nc1ccc(F)cc1Cl | 5.8 µM (active)
48 | O=C1C(=Cc2ccccc2[N+](=O)[O-])Cc2ccccc21 | 4.61 µM (active)
49 | c1ccc(-c2cnc(-c3ccccc3)nn2)cc1 | 13 µM (active)
50 | COc1ccccc1C=Cc1ccnc2ccccc12 | 2.06 µM (active)

Row | SMILES | Potency
51 | Nc1c(C(=O)C2CC2)sc2nc(-c3cccs3)cc(C(F)(F)F)c12 | 2.91 µM (active)
52 | Brc1ccccc1/C=N/Nc1ccccn1 | 6.51 µM (active)
53 | O=C(CSc1ccc(-c2ccco2)nn1)N1CCCCCC1 | 0.517 µM (active)
54 | O=C(Nc1nnc(-c2ccccc2F)s1)C1CCCO1 (stereo not given) | 7.31 µM (active)
55 | CCN(C(=O)Cn1nnc2sc(-c3ccccc3)cc2c1=O)c1cccc(C)c1 | 2.31 µM (active)
56 | N#CC(=C1C=CC(=NO)C(Cl)=C1)c1ccccc1 | 5.17 µM (active)
57 | CSc1nsc(SC)c1C(=O)Nc1ccc(Cl)cc1 | 4.61 µM (active)
58 | COCCn1c(C(F)(F)F)ccc(NC(=O)c2ccccc2)c1=O | 2.31 µM (active)
59 | CC(C)N1C/C(=C/c2cccnc2)C(=O)/C(=C/c2cccnc2)C1 | 3.66 µM (active)
60 | O=c1nc2c(-c3ccccc3F)n[nH]n2c2ccccc12 | 2.59 µM (active)
61 | O=C(Oc1ccccc1/C=C\C(=O)c1cc2ccccc2o1)c1ccccc1 | 4.61 µM (active)
62 | O=Cc1c(Sc2ccccn2)nc2ccccn2c1=O | 20.6 µM (active)
63 | Cn1c(SCC(=O)N/N=C/C=C\c2ccccc2[N+](=O)[O-])nc2ccccc21 | 0.366 µM (active)
64 | O=C(/C=C/c1ccccc1[N+](=O)[O-])N1CCc2ccccc2C1 | 20.6 µM (active)
65 | COc1cc(Cl)cc(/C=C/c2ccc3cccc(O)c3n2)c1OC | 2.31 µM (active)
66 | COC(=O)c1ccc(Cl)cc1NC(=O)/C=C/c1ccc(C)o1 | 2.06 µM (active)
67 | c1coc(CSc2ncnc3c2oc2ccccc23)c1 | 2.91 µM (active)
68 | Cn1c(SCC(=O)N/N=C/C=C\c2ccco2)nc2ccccc21 | 2.59 µM (active)
69 | CCc1cc2c(NCc3ccco3)ncnc2s1 | 3.66 µM (active)
70 | Cn1c(CC2C(=O)Nc3ccc(Br)cc32)nc2ccccc2c1=O (stereo not given) | inactive
71 | CC1=NC(=O)C(N=Nc2cccc(O)c2)N1c1ccccc1 (stereo not given) | 7.31 µM (active)
72 | Cc1cccc(NC(=O)C2CC(=O)N/C(=N/N=C/c3ccco3)S2)c1 (stereo not given) | 2.06 µM (active)
73 | Cc1ccsc1/C=N/N=C1\C(=O)Nc2ccccc21 | 7.31 µM (active)
74 | COCCNC(=O)c1ccc(-n2c(-c3ccccc3)cc3c2CCC(C)C3)cc1 (stereo not given) | 16.4 µM (active)
75 | NS(=O)(=O)c1ccc(Sc2nc3ccccc3s2)c([N+](=O)[O-])c1 | 16.4 µM (active)

Row | SMILES | Potency
76 | COc1c(Cl)cc(C(=O)NCc2ccco2)cc1Cl | 14.6 µM (active)
77 | COC(=O)c1ccccc1NC(=O)c1cc(-c2ccco2)on1 | 3.26 µM (active)
78 | O=C(Nc1nnc(-c2cccs2)s1)c1cccc(F)c1 | 2.31 µM (active)
79 | Cc1cccn2c(=O)c(C=NCCO)c(NCc3ccco3)nc12 | 2.59 µM (active)
80 | CCN=c1scc(C)n1/N=C/c1ccsc1 | 7.31 µM (active)
81 | COC(=O)/C=C1/S/C(=N/N=C/c2ccco2)NC1=O | 0.82 µM (active)
82 | Cc1ccc2nsnc2c1NC(=S)NC(=O)c1ccco1 | 4.61 µM (active)
83 | Cc1ccc(NC(=O)CC2S/C(=N/N=C/c3ccco3)NC2=O)cc1Cl (stereo not given) | 1.03 µM (active)
84 | Clc1ccccc1NN=Cc1ccccn1 | 5.8 µM (active)
85 | Cn1ccsc1=NC(=O)c1ccc([N+](=O)[O-])o1 | 5.17 µM (active)
86 | CCOC(=O)COn1c(=O)c(-c2ccco2)[n+]([O-])c2ccccc21 | 9.2 µM (active)
87 | CCNc1nc(NCC)nc(N(C)/N=C/c2ccco2)n1 | 2.59 µM (active)
88 | Cc1ccc(Cl)c2sc(NC(=O)C3CC3)nc12 | 5.8 µM (active)
89 | c1ccc2nc3c(ccc4ccccc43)cc2c1 | 9.2 µM (active)
90 | COc1ccc(Cl)cc1NC(=O)c1ccco1 | 4.61 µM (active)
91 | CC(C)(C)/C(O)=C/c1nc2cc(Cl)ccc2oc1=O | 13 µM (active)
92 | O=C(Nc1cc2nn(-c3ccccc3)nc2cc1Cl)c1ccco1 | 1.64 µM (active)
93 | Cc1ccc(/C=C/C(=O)Nc2ccc([N+](=O)[O-])c(NC(=O)/C=C/c3ccc(C)o3)c2)o1 | 8.2 µM (active)
94 | O=c1oc2ccc(Br)cc2cc1-c1nc2ccccc2o1 | 23.1 µM (active)
95 | Cc1cccc(C)c1NC(=S)NC(=O)c1cccc(Cl)c1 | 3.26 µM (active)
96 | Clc1nnc(NN=C2CCCC2)c2ccccc12 | 4.61 µM (active)
97 | CCCCC1C(=O)N(c2ccccc2)N(c2ccc(O)cc2)C1=O (stereo not given) | inactive
98 | O=C(Nc1ncc2c(n1)-c1ccccc1CC2)c1ccccc1 | 5.17 µM (active)
99 | O=c1cc(COc2ccccc2[N+](=O)[O-])nc2sccn12 | 9.2 µM (active)
100 | CCc1nc(N)c(C#N)c(-c2ccco2)c1C | 1.64 µM (active)
